Measured values reported in PubChem BioAssay (NCATS).
Several values for one entry are separate records, joined by “and”; a condition that tells them apart may be missing. Identical values can stand only once. Results filed as inconclusive are left out. The source holds several records for some structures; these can differ, active in one and inactive in another. Activity calls are given as the source filed them. Calls come from the whole dose curve; as a rule, active = well fitted inhibition curve with a large enough effect; inconclusive = small, poorly fitted or top-dose-only effect; inactive = flat fitted curve, though single readings scatter.

Experiment: Drug repurposing screens with cells derived from glioblastoma tumor samples (AID 1345199); note: nearly all actives have a fitted effect of over 40% in size
Details: GBM patient neurospheres viability, ATP luminescence, 48 h
Description: CD133+ cells were isolated from GBM patient biopsies and cultured as neurospheres. Neurospheres from four patients were used to screen the NCATS pharmaceutical collection (NPC) library of approved drugs and bioactive compounds. […] The neurospheres were incubated with drugs for 48 hours in 1536-well format, then assayed with an ATP content cell viability assay. […] These hits were cherry picked to confirm activity in the four original GBM lines screened plus three other slower growing GMB lines (unable to yield enough cells for a full primary screen). Variable activities of the confirmed primary hits in the different GBM patient lines were observed. The patient line 206 responded to the greatest number of compounds and line 923 responded to the least amount of active compounds.

[1] = at 20 µM (top of the series), tumour line C
[2] = at 21.2 µM (top of the series), tumour line B
[3] = at 21.2 µM (top of the series), tumour line D
[4] = at 21.3 µM (top of the series), tumour line A
[5] = at 45.9 µM (top of the series), tumour line B
[6] = at 45.9 µM (top of the series), tumour line D
[7] = at 46.1 µM (top of the series), tumour line C
[8] = at 46 µM (top of the series), tumour line A
% is set by controls: 0 for no effect and ±100 for the full control effect; potency is the fitted concentration of half-maximal effect.

O=C(O)COCCN1CCN(C(c2ccccc2)c2ccc(Cl)cc2)CC1 (stereo not given)
activity, negative = cell killing [1]: -26.4% (inactive)
activity, negative = cell killing [2]: -3.42% (inactive)
activity, negative = cell killing [3]: -18.8% (inactive)
activity, negative = cell killing [4]: -26.6% (inactive)

NNCCc1ccccc1
activity, negative = cell killing [1]: -0.565% (inactive)
activity, negative = cell killing [2]: -10.9% (inactive)

CCCCNc1cc(C(=O)O)cc(S(N)(=O)=O)c1Oc1ccccc1
activity, negative = cell killing [3]: -6.33% (inactive)
activity, negative = cell killing [4]: -23.2% (inactive)

c1ccc([C@H]2CN3CCSC3=N2)cc1
activity, negative = cell killing [5]: -5.9% (inactive)
activity, negative = cell killing [6]: -15.5% (inactive)
activity, negative = cell killing [7]: -7.79% (inactive)
Potency (tumour line A): 15.8 µM (active)

NC(=O)c1cnccn1
activity, negative = cell killing [5]: -8.76% (inactive)
activity, negative = cell killing [6]: -23.3% (inactive)
activity, negative = cell killing [8]: -24.5% (inactive)
activity, negative = cell killing [7]: -17% (inactive)

N=c1nc(N2CCCCC2)cc(N)n1O
activity, negative = cell killing [5]: -6.91% (inactive)
activity, negative = cell killing [6]: -11% (inactive)
activity, negative = cell killing [8]: -16.6% (inactive)

O=C1CCc2cc(OCCCCc3nnnn3C3CCCCC3)ccc2N1
activity, negative = cell killing [5]: -16.9% (inactive)
activity, negative = cell killing [6]: -10.7% (inactive)
activity, negative = cell killing [7]: -10.2% (inactive)

O=c1[nH]cnc2[nH]ncc12
activity, negative = cell killing [5]: -5.74% (inactive)
activity, negative = cell killing [6]: -0.0406% (inactive)
activity, negative = cell killing [8]: -9.81% (inactive)
activity, negative = cell killing [7]: 7.88% (inactive)

NCCCC(N)(C(=O)O)C(F)F (stereo not given)
activity, negative = cell killing [5]: -9.02% (inactive)
activity, negative = cell killing [6]: 7.69% (inactive)
activity, negative = cell killing [8]: -29.6% (inactive)
activity, negative = cell killing [7]: -4.46% (inactive)

Cc1cnc(NC(=O)C2=C(O)c3ccccc3S(=O)(=O)N2C)s1
activity, negative = cell killing [5]: -11.1% (inactive) and -5.23% (inactive)
activity, negative = cell killing [6]: 7.55% (inactive) and -2.79% (inactive)
activity, negative = cell killing [8]: -27.8% (inactive)
activity, negative = cell killing [7]: 4.05% (inactive) and -0.835% (inactive)

Cc1ccccc1C(OCCN(C)C)c1ccccc1 (stereo not given)
activity, negative = cell killing [6]: -29.5% (inactive)
activity, negative = cell killing [7]: 0.923% (inactive) and -8.9% (inactive)

CN1CCN(CCCN2c3ccccc3Sc3ccc(C(F)(F)F)cc32)CC1
activity, negative = cell killing [7]: -24.2% (inactive)
Potency (tumour line A): 2.51 µM (active)
Potency (tumour line B): 15.8 µM (active)
Potency (tumour line D): 6.31 µM (active)
